# Compounds with a hit are over-represented: about 2.9% of the library has one in this group of screens.
# CRFBP-R2 block – blocks CRF-induced signaling of the CRF-BP/CRF-R2 complex; HEK293 CRF-R2/CRF-BP, CRF-induced calcium fluorescence; inhibition, % at 11.8 µM; 350,000 tested, 0.59% active; AID 588475;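 active = inhibition of the ligand-induced calcium signal above about 50% at the single tested concentration, limit read from the data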
# ABCB6 inh MLPCN – inhibitors of human ABC transporter ABCB6 | 360,000 tested, 0.19% active | AID 602162 | fluorescence ratio to DMSO, % at 10 µM | K562-ABCB6 porphyrin accumulation, flow cytometry, 1 h; stronger effect = lower value;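 active = fluorescence ratio to DMSO below 75%, the collection mean minus 3 SD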;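 also: signal is porphyrin accumulated inside mitochondria; 100% equals median channel fluorescence of DMSO control wells; lower ratio means ABCB6 inhibition with less porphyrin fluorescence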
# CRFBP-R2 agonist – CRF-BP/CRF-R2 complex agonism; 350,000 tested, 0.46% active; HEK293 CRF-R2/CRF-BP, calcium dye fluorescence (FLIPR); percent of saturating CRF peptide response; activation, % at 13.2 µM; AID 588473;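 active = activation of at least 50%, plus an integration ratio under a set limit after plate pattern correction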;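 also: plate controls were neutral control wells without compound for no effect and CRF at EC100 for full effect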
# MEKK3 PB1 HTS – MEKK3-MEK5 PB1 interaction, increase or decrease | 290,000 tested, 1.4% active | bead-based flow cytometry, Alexa488-MEK5 binding to MEKK3; actives lie on both sides; 0 = blocked by unlabeled MEK5, 100 = vehicle | Q99759 | binding response (% of control), % at 10 µM | AID 1529;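 active = binding response more than 3 SD above or below the average of its plate-row segment, actives on both sides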;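 also: Alexa488 bead fluorescence after subtracting the streptavidin-only scavenger bead signal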
# Target sequence (Q99759 whole entry, looked up): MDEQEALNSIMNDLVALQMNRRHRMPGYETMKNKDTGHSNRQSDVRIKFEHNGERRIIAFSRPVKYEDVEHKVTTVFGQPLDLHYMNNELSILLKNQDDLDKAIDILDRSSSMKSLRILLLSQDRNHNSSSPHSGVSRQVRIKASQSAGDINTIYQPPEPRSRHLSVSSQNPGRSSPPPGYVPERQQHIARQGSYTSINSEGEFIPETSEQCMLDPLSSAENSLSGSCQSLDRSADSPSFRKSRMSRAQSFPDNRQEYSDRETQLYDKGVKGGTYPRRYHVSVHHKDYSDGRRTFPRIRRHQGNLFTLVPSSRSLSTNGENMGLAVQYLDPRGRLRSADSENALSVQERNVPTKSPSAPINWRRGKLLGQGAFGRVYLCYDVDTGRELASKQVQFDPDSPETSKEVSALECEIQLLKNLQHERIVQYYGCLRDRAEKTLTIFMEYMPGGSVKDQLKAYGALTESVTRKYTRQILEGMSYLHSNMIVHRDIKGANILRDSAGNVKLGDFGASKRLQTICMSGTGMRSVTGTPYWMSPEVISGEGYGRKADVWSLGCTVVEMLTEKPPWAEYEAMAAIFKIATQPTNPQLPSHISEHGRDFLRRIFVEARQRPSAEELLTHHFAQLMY
# MEKK2mut PB1 HTS – signal of MEK5 binding to mutant human MEKK2 PB1 domain. bead flow cytometry, Alexa488-MEK5 binding to MEKK2 mutant. percent response, % at 10 µM. 290,000 tested, 0.35% active; in the data active = percent response above about 24%, passing the limit was not always enough
# MEKK2 WT-MEK5 – raises or lowers MEK5 binding to wildtype human MEKK2 PB1 domain; Q9Y2U5; bead flow cytometry, Alexa488-MEK5 binding to MEKK2 WT; actives lie on both sides; binding response (% of control), % at 10 µM; 290,000 tested, 1.1% active; AID 1531; in the data active = binding response below about 67% or above about 130%
# MEKK2wt confirm – raises or lowers MEK5 binding to wildtype human MEKK2, retest; shares compounds with MEKK3 PB1 HTS; bead flow cytometry, Alexa488-MEK5 binding to MEKK2 WT; actives lie on both sides; binding response (% of control), % at 10 µM; 5,900 tested, 2.4% active; AID 1892; in the data active = binding response below about 16% or above about 210%; inactive = in between
# MEKK2mut confirm – signal of MEK5 binding to mutant human MEKK2, retest | shares compounds with MEKK3 PB1 HTS | bead flow cytometry, Alexa488-MEK5 binding to MEKK2 mutant | percent response, % at 10 µM | 5,900 tested, 2% active; in the data active = percent response mostly above about 71%, no sharp cut-off; inactive = mostly below about 38%;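 also: higher means compound restores mutant binding toward wildtype level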
# MEKK3-MEK5 inh – confirmation of inhibitors of MEK5 binding to human MEKK3; AID 1894; bead flow cytometry, Alexa488-MEK5 binding to MEKK3; stronger effect = lower value; binding response (% of control), % at 10 µM; shares compounds with MEKK3 PB1 HTS; 5,900 tested, 1.8% active;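 active = binding response below 72% of control, or above a set upper limit, though filed actives all read lower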;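 also: 100% = DMSO only wells and 0% = binding blocked by excess unlabeled MEK5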
# Active calls of the source: *; nt = not tested or not shown; [ ] = dose if it differs, or a comment.
SMILES,CRFBP-R2 block,ABCB6 inh MLPCN,CRFBP-R2 agonist,MEKK3 PB1 HTS,MEKK2mut PB1 HTS,MEKK2 WT-MEK5,MEKK2wt confirm,MEKK2mut confirm,MEKK3-MEK5 inh
CCOC(=O)C(NC(=O)NCc1ccc(OC)cc1)(OCC)C(F)(F)F (stereo not given),-3,101,-1,96,1,97,nt,nt,nt
NS(=O)(=O)c1ccc(NC=C2C(=O)OC3(CCCCC3)OC2=O)cc1,5,94,-2,94,-1,96,nt,nt,nt
CCCSc1nc(N)cc(=O)[nH]1,-3,139,0,35*[inhibitor],-18,46*[inhibitor],94,-6,95
CCCn1c(SCC(=O)Nc2cccnc2Cl)n[nH]c1=O,3,102,-1,nt,nt,nt,nt,nt,nt
Oc1ccc(/C=N/Nc2cc(N3CCCC3)nc(N3CCCC3)n2)cc1,1,99,-2,120,11,117,nt,nt,nt
O=C(O/N=C(/c1ccccc1)c1ccncc1)c1cccc(F)c1,-25,96,0,110,-12,93,nt,nt,nt
O=C(CSc1cccc[n+]1[O-])N1CCCc2ccccc21,-3,93,1,70,-18,25*[inhibitor],99,-1,101
COc1cc(Cl)cc2c1Sc1ccccc1/C2=C/CCN(C)C,-40,93,1,81,19,167*,154,46,108
S=C(NCC1CCCO1)Nc1ccc(Cl)cc1 (stereo not given),-4,88,-2,141*,1,107,98,-11,94
O=C(COc1ccc(C2SCCS2)cc1)Nc1ccc(Cl)cc1,15,98,6,72*[inhibitor],-15,79,99,-3,101
COCc1c(C#N)c(NCCc2ccccc2)nc(C)c1[N+](=O)[O-],0,98,1,128*,1,106,-1.0*[inhibitor],-29,0.0*
CCNc1nc(Sc2ccc(C)cc2)cc(C(F)(F)F)n1,0,92,2,99,-5,97,nt,nt,nt
CCc1ccc(C(C#N)=CC=Cc2ccccc2)cc1,-6,101,9,nt,nt,nt,nt,nt,nt
COc1cc(NC(=O)C2CCCO2)c(OC)cc1Cl (stereo not given),15,96,-4,82*[inhibitor],0,103,103,0,103
Cc1nn(-c2ccccc2C(=O)O)c(=O)c2ccccc12,-1,104,0,2.0*[inhibitor],-26,-1.0*[inhibitor],103,2,103
CN1CCN(C(=O)C23CCC(C)(C(=O)C2Br)C3(C)C)CC1 (stereo not given),4,94,0,135*,30,122,98,-3,100
O=C(CSc1nc2ccccc2s1)Nc1ccc2c(c1)OCO2,15,84,1,158*,1,104,99,-3,102
COc1ccc(S(=O)(=O)N2CCC(C(=O)N(C)Cc3ccc(C)o3)CC2)cc1OC,-6,97,0,nt,nt,nt,nt,nt,nt
CCCN(CC(=O)Nc1cccc(Br)c1)CC(=O)Nc1ccc(F)c(F)c1F,-28,97,14,101,31,154*,103,-3,101
CC(=O)O/N=C/c1c(C)c(C=O)n2ccccc12,10,97,1,94,-6,91,nt,nt,nt
O=C(/C=C/c1ccccc1)NC(NC(=S)Nc1cccc(O)c1)C(Cl)(Cl)Cl (stereo not given),-2,87,-1,111,3,139*,89,-6,96
CCCN1C(=O)SC(CC(=O)Nc2ccc(Br)cc2)C1=O (stereo not given),4,84,-2,2.0*[inhibitor],-24,3.0*[inhibitor],100,-4,101
COc1ccc(-n2c(SCC(=O)Nc3ccc([N+](=O)[O-])cc3OC)nc3ccccc32)cc1,30,93,6,92,-2,91,nt,nt,nt
Cc1n[nH]c(=O)c2c(NC(=O)CSc3nn(-c4ccccc4)c(=S)s3)oc(C)c12,-1,95,-2,nt,nt,nt,nt,nt,nt
CC(C)(C)c1ccc(C(=O)Nc2cccc(-n3cnnn3)c2)cc1,-19,103,1,101,-8,103,nt,nt,nt
SMILES,CRFBP-R2 block,ABCB6 inh MLPCN,CRFBP-R2 agonist,MEKK3 PB1 HTS,MEKK2mut PB1 HTS,MEKK2 WT-MEK5,MEKK2wt confirm,MEKK2mut confirm,MEKK3-MEK5 inh
Cc1c(NC(=O)c2cc(-c3cccc(Cl)c3)on2)c(=O)n(-c2ccccc2)n1C,-7,91,-4,102,2,103,nt,nt,nt
Cc1ccc(-n2nc3c(c2NC(=O)/C=C\c2ccc4c(c2)OCO4)CSC3)c(C)c1,14,102,-1,72*[inhibitor],-7,83,98,-3,102
O=C(CSc1nc(C(F)(F)F)cc(=O)[nH]1)N1CCC(Cc2ccccc2)CC1,21,97,-1,nt,nt,nt,nt,nt,nt
CCN1CCN(c2cc(C)c3cc(NC(=O)c4ccc(OC)c(OC)c4)ccc3n2)CC1,4,103,1,105,30*,130,126,13,102
CCOc1ccc(C(=O)CCC(=O)N2CCN(c3ncccn3)CC2)cc1,0,104,1,97,3,97,nt,nt,nt
O=C(O)c1cc(N/N=C/c2ccc(OCc3ccccc3)cc2)ccc1Cl,11,101,-1,112,134*,186*,99,1,102
Cc1cc(Nc2ncc(Cl)cc2Cl)n(-c2ccccc2)n1,5,99,-2,139*,1,108,110,6,104
S=C(NCC1CCCO1)NC12CC3CC(CC(C3)C1)C2 (stereo not given),-14,93,1,4.0*[inhibitor],-46,6.0*[inhibitor],93,-8,90
O=C(CSc1nnc(C2CC2)n1CC1CCCO1)Nc1ccccc1Cl (stereo not given),-4,99,1,100,0,103,nt,nt,nt
Cc1ccc(OCCn2ccnc2)c([N+](=O)[O-])c1,12,99,-4,108,21,136*,101,5,102
Cc1c(C)[n+](=O)c(-c2cccs2)c(C)n1[O-],-5,91,-1,1.0*[inhibitor],-9,0.0*[inhibitor],98,-6,103

# Compound activity deposited in PubChem by several laboratories.
